The record followed here is PubChem BioAssay (NCI).

Molecules are shown by their SMILES. This is part of a sample that, as a whole, favours compounds with a hit. Of some 83,000 tested, about 20% had one in any assay.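 Results are percent growth after 48 hours of single-concentration exposure. 100 means growth as in untreated cells, lower positive values show inhibition; negative values down to -100 show cell death.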 Calls of active or inactive are those of the source. How the source made its calls: active means growth percent below 10; inactive means the rest.

The assay deals with HL-60(TB) leukemia. In words: NCI-60 one-dose screen, 48 h (100 = growth as untreated, 0 = no growth, -100 = all killed). To be noted: 10 µM unless noted.
As to `CCOC(=O)c1[nH]cc2c1CCc1sc(Nc3ccccn3)nc1-2`, the growth is 75.9% (inactive).
Turning to `CC(C)(C)c1cc(O)c(O)c(C(C)(C)C)c1`, the growth is 4.04% (active).
On to `c1ccc(-c2cc(-c3cc(-c4ccccc4)on3)no2)cc1`, for which the growth was 64% (inactive).
Regarding `CCOc1cc2ncc(C#N)c(Nc3ccc(OCc4cccc(F)c4)c(Cl)c3)c2cc1NC(=O)CC1CCSS1` (centres undefined), the growth was 54.8% (inactive).
Consider `Fc1ccc2c(CN3CCO[C@H](COc4cccc(Cl)c4)C3)c[nH]c2c1`, for which the growth was 27.1% (inactive).
For `N#CCCN1C/C(=C/c2ccc(Br)cc2)C(=O)/C(=C/c2ccc(Br)cc2)C1`, the growth was 1.68% (active).
In the case of `COc1ccc(-c2cc(-c3cccnc3)nc3sc(C(=O)Nc4ccccc4)c(N)c23)cc1OC`, the growth was 60.2% (inactive).
Regarding `S=c1[nH]c2cc(Cl)ccc2s1`, the growth is 97.4% (inactive).
On to `COc1ccc(CNCCCN2C(=O)c3ccc4c5c(ccc(c35)C2=O)C(=O)N(CCCNCc2ccc(OC)c(OC)c2OC)C4=O)c(OC)c1OC`, for which the growth is -61.3% (active).
For the compound `Cc1c(-c2ccccc2)[nH]c2ccccc12`, the growth is 106% (inactive).
As to `CC(C)NCC(O)COc1ccc(CC(N)=O)cc1` (centres undefined), the growth is 101% (inactive).
The value for `O=C(c1ccccc1)c1c(/C=C/c2ccccc2)nc2ccccc2c1/C=C/c1ccc(Br)cc1` was 112% (inactive); that for `CC(=O)N1N=C(c2ccc(C)cc2)CC1c1ccc(Oc2ccc(Br)cc2)cc1` (centres undefined) was 94% (inactive).
Turning to `COC(=O)[C@]12CC[C@@H](C)[C@H](C)[C@@H]1C1=CC[C@@H]3[C@@]4(C)C(C=O)=C[C@@](C)(COC(=O)c5ccco5)C4=CC[C@@]3(C)[C@]1(C)CC2`, the growth was -9.45% (active).
